Reference: PubChem BioAssay (Tox21)
Records with an inconclusive call do not appear. Where a call stands in place of a potency, no number is given. Calls of active or inactive are those of the source. Unless noted, calls follow the shape of the dose curve; as a rule, active = well fitted curve in the direction sought with a large enough effect in the repeat runs; inconclusive = weak or mixed curves; inactive = no such curve, though single readings can be large; an effect the other way counts as inactive or inconclusive.

Assays:
[1] = molecular target: Peroxisome proliferator-activated receptor delta (Homo sapiens) (UniProt Q03181); experiment: qHTS assay to identify small molecule agonists of the peroxisome proliferator-activated receptor delta (PPARd) signaling pathway (AID 743212; calls by dose curve; also: potency is read from the fitted curve at half-maximal effect)
Summary of the method: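 HEK293H UAS-bla reporter cells, human PPARd system; compounds delivered in DMSO after 5 h plating, then at 37 C. Beta-lactamase FRET read, 2 h RT substrate step.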

[2] = qHTS assay to identify small molecule antagonists of the peroxisome proliferator-activated receptor delta (PPARd) signaling pathway - cell viability counter screen (AID 743213); also: nearly all actives have a fitted effect of over 50% in size; also: potency is read from the fitted curve at half-maximal effect
Summary of the method: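 PPARd-bla HEK293H cells were treated with compounds plus agonist L165041 (300 nM final) for 17 h at 37 C. Viability was then read in the same wells by CellTiter-Glo luminescence after 30 min at room temperature.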

[3] = molecular target: Peroxisome proliferator-activated receptor delta (Homo sapiens) (UniProt Q03181); experiment: qHTS assay to identify small molecule antagonists of the peroxisome proliferator-activated receptor delta (PPARd) signaling pathway (AID 743215; active = well fitted inhibition curve with a large enough effect in the signal ratio in the repeat runs, not every such curve was filed as active; the % refers to the signal ratio;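 also: cells stimulated with agonist L165041 at 300 nM final during compound exposure; series mostly up to about 62 µM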)
Summary of the method: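 Inhibition of L165041-driven (300 nM final) PPARd signaling is scored in HEK293H UAS-bla cells. Exposure lasts 17 h at 37 C; beta-lactamase activity is then read by FRET substrate fluorescence after 2 h at room temperature.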

[4] = qHTS assay to identify small molecule agonists of the farnesoid-X-receptor (FXR) signaling pathway - cell viability counter screen (AID 743218); also: nearly all actives have a fitted effect of over 45% in size; also: potency is read from the fitted curve at half-maximal effect
Summary of the method: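 Cytotoxicity counter-screen run in parallel, same wells: FXR-UAS-bla HEK 293T cells dosed 16 h at 37 C, viability read by CellTiter-Glo luminescence after 30 min at room temperature.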

[5] = qHTS assay to identify small molecule antagonists of the farnesoid-X-receptor (FXR) signaling pathway - cell viability counter screen (AID 743221; active = well fitted cell-killing curve with a large enough effect in the repeat runs, not every such curve was filed as active; also: nearly all actives have a fitted effect of over 50% in size; also: potency is read from the fitted curve at half-maximal effect)
Summary of the method: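 Cytotoxicity counter screen run in the FXR-bla reporter wells: HEK 293T cells exposed to compound with 50 uM (final) chenodeoxycholic acid for 16 h, 37 C, then viability measured by CellTiter-Glo luminescence after 30 min, room temperature.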

[6] = molecular target: Vitamin D3 receptor (Homo sapiens) (UniProt P11473); experiment: qHTS assay to identify small molecule antagonists of the vitamin D receptor (VDR) signaling pathway (AID 743223; active = well fitted inhibition curve with a large enough effect in the signal ratio in the repeat runs, not every such curve was filed as active; the % refers to the signal ratio)
Summary of the method: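 Antagonist mode: compound added to VDR-bla cells alongside agonist 1alpha,25-dihydroxyvitamin D3 (3 nM final), incubation 16 h at 37C. Read-out is LiveBLAzer FRET fluorescence, 2 h at room temperature.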

[7] = molecular target: Bile acid receptor (Homo sapiens) (UniProt Q96RI1); experiment: qHTS assay to identify small molecule antagonists of the farnesoid-X-receptor (FXR) signaling pathway (AID 743217; active = well fitted inhibition curve with a large enough effect in the signal ratio in the repeat runs, not every such curve was filed as active; the % refers to the signal ratio; also: potency is read from the fitted curve at half-maximal effect)
Summary of the method: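 Antagonist mode against 50 uM (final) chenodeoxycholic acid stimulation in FXR-bla HEK 293T cells, 16 h at 37 °C. Inhibition detected as reduced beta-lactamase activity via LiveBLAzer B/G FRET fluorescence after 2 h at room temperature.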

[8] = molecular target: Bile acid receptor (Homo sapiens) (UniProt Q96RI1); experiment: qHTS assay to identify small molecule agonists of the farnesoid-X-receptor (FXR) signaling pathway (AID 743220; active = well fitted activation curve with a large enough effect in the signal ratio in the repeat runs, not every such curve was filed as active; the % refers to the signal ratio; also: potency is read from the fitted curve at half-maximal effect)
Summary of the method: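 Beta-lactamase reporter under UAS control in GeneBLAzer FXR HEK 293T cells (5000/well) measured with LiveBLAzer FRET substrate after 2 h at room temperature. Compound exposure lasted 16 h at 37C.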

[9] = molecular target: Vitamin D3 receptor (Homo sapiens) (UniProt P11473); experiment: qHTS assay to identify small molecule agonists of the vitamin D receptor (VDR) signaling pathway (AID 743222; calls by dose curve)
Summary of the method: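 Quantitative HTS agonist-mode screen: compounds in DMSO were pin-transferred onto VDR-bla cells and incubated 16 h at 37C, 5% CO2. Reporter activity was detected with LiveBLAzer B/G FRET substrate after 2 h at room temperature.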

Vitamin D3 receptor (Homo sapiens), sequence (P11473 whole entry, looked up): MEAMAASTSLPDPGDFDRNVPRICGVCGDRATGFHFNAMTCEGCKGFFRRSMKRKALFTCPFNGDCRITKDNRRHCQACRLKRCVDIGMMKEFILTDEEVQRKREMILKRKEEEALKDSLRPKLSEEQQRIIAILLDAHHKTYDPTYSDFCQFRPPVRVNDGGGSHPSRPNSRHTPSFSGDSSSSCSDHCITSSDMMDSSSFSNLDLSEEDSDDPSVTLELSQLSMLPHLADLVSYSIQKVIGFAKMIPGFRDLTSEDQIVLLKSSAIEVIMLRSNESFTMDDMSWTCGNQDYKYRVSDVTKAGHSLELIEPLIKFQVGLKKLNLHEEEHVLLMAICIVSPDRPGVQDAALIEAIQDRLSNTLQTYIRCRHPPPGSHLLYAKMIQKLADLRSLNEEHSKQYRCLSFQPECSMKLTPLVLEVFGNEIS
Bile acid receptor (Homo sapiens), sequence (Q96RI1 whole entry, looked up): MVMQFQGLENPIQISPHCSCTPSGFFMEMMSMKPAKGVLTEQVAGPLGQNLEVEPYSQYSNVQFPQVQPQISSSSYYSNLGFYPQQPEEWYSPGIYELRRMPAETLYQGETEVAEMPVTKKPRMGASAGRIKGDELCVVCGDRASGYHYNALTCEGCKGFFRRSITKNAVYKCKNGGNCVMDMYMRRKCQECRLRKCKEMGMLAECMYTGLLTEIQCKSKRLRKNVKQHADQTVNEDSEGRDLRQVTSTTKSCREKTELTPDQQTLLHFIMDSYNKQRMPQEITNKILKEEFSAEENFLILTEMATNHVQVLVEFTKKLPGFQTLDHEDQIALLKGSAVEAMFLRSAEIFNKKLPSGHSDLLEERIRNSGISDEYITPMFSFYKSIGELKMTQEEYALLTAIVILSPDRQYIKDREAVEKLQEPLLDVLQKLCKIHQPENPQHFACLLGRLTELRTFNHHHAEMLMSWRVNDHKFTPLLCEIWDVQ
Peroxisome proliferator-activated receptor delta (Homo sapiens), sequence (Q03181 whole entry, looked up): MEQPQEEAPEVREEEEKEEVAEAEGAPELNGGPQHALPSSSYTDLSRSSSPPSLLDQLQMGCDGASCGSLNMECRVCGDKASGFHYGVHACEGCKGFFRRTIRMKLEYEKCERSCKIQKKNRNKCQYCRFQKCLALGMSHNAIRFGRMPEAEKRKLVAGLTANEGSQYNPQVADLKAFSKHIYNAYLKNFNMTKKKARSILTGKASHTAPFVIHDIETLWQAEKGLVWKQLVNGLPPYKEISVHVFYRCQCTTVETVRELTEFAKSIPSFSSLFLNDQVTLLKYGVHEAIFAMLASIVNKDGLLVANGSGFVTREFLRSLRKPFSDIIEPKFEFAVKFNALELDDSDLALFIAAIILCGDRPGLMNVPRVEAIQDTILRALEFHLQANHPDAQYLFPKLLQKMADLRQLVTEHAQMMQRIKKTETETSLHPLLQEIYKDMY

| SMILES | Potency [1] | Potency [2] | Potency [3] | Potency [4] | Potency [5] | outcome [6] | Potency [7] | Potency [8] | outcome [9] |
| --- | --- | --- | --- | --- | --- | --- | --- | --- | --- |
| O=C(NCCCN1CCOCC1)c1ccc(Cl)cc1 | inactive | inactive | inactive | inactive | inactive | inactive | – | – | – |
| CO/N=C1\CN(c2nc3c(cc2F)c(=O)c(C(=O)O)cn3C2CC2)CC1CN (stereo not drawn) | inactive | inactive | inactive | inactive | – | – | inactive | inactive | – |
| Cc1cnc(C)c(C)n1 | inactive | inactive | inactive | inactive | inactive | – | – | – | inactive |
| CCCCCCCCCCCC[N+](C)(C)CCCS(=O)(=O)[O-] | inactive | – | inactive | inactive | – | – | – | – | inactive |
| CCCCC1C(=O)N(c2ccccc2)N(c2ccc(O)cc2)C1=O (stereo not drawn) | – | inactive | inactive | inactive | – | – | – | – | – |
| CCNC(=O)N1CCN(CCCC(c2ccc(F)cc2)c2ccc(F)cc2)CC1 | inactive | inactive | – | inactive | – | inactive | – | – | – |
| O=C(CCCCCCC(=O)Nc1ccccc1)NO | inactive | inactive | inactive | – | inactive | inactive | – | – | – |
| OC(CCCN1CCCCC1)(c1ccccc1)c1ccccc1 | inactive | inactive | inactive | – | – | inactive | – | – | inactive |
| O=C(O)c1cccc(O)c1 | – | – | – | inactive | inactive | – | inactive | inactive | – |
| O=C(CCCCCCCCC#CI)Oc1ccccc1 | – | inactive | inactive | inactive | inactive | inactive | inactive | inactive | inactive |
| CC1C2CC(CC2C2CCCC(O)C2)C1(C)C (stereo not drawn) | inactive | – | inactive | – | – | – | – | inactive | – |
| CC(C)C(=O)O | inactive | – | inactive | inactive | inactive | inactive | – | – | inactive |
| O=C(CCCN1CCN(c2ccc(F)cc2)CC1)NC1c2ccccc2CSc2ccccc21 (stereo not drawn) | inactive | 8.41 µM (active) | – | 10.6 µM (active) | 26.6 µM (active) | – | – | inactive | – |
| COc1cc2c(N3CCN(C(=O)Nc4ccc(OC(C)C)cc4)CC3)ncnc2cc1OCCCN1CCCCC1 | – | – | – | inactive | inactive | – | – | – | inactive |
| Nc1ccc(C(=O)OCCCOC(=O)c2ccc(N)cc2)cc1 | – | inactive | – | inactive | inactive | inactive | inactive | inactive | – |
| C=CC(=O)NCOCC(C)C | – | inactive | – | inactive | – | – | inactive | inactive | inactive |
| COC(=O)c1cc(S(N)(=O)=O)ccc1OC | – | inactive | – | inactive | – | inactive | inactive | inactive | inactive |
| CC(C)(C)CC(C)(C)c1ccc(OCCO)cc1 | – | – | – | – | – | inactive | – | inactive | – |
| CC(=O)Oc1ccc(C(=C2CCCCC2)c2ccc(OC(C)=O)cc2)cc1 | inactive | inactive | – | inactive | inactive | – | inactive | inactive | – |
| CCCCCCCC/C=C\CCCCCCCC(=O)OC | inactive | inactive | inactive | – | – | inactive | – | – | inactive |
| CSc1ccc(Oc2ccc(S(N)(=O)=O)cc2CN(C)C)cc1C | – | inactive | – | – | – | – | – | inactive | inactive |
| CCCOC(=O)c1ccc(C(=O)OCCC)nc1 | inactive | inactive | – | inactive | inactive | – | – | inactive | – |

| SMILES | Potency [1] | Potency [2] | Potency [3] | Potency [4] | Potency [5] | outcome [6] | Potency [7] | Potency [8] | outcome [9] |
| --- | --- | --- | --- | --- | --- | --- | --- | --- | --- |
| COc1cc2c(cc1OC)-c1cc(=Nc3c(C)cc(C)cc3C)n(C)c(=O)n1CC2 | – | – | – | inactive | inactive | inactive | – | – | – |
| COC(=O)Nc1nc2ccc(C(=O)c3cccs3)cc2[nH]1 | – | – | – | – | – | – | – | inactive | inactive |
| Fc1ccccc1[C@@H](F)COC1CCC(Nc2ncnc3[nH]ncc23)CC1 (stereo partly drawn) | inactive | inactive | – | inactive | inactive | – | 43.6 µM (active) | inactive | inactive |
| O=C(CCC1CCN(Cc2ccccc2)CC1)c1ccc2c(c1)NCCCC2 | – | inactive | – | inactive | – | – | – | – | – |
| Cc1cc(O)c2c(O)c3c(O)cccc3cc2c1 | – | inactive | – | inactive | – | – | inactive | – | – |
| CCc1nn(CCCN2CCN(c3cccc(Cl)c3)CC2)c(=O)n1CCOc1ccccc1 | – | inactive | inactive | inactive | inactive | – | – | – | – |
| CCc1cccc(N(C)C(N)=Nc2cccc3ccccc23)c1 | – | inactive | – | inactive | inactive | inactive | – | – | inactive |
| COCCOC(=O)C1=C(C)NC(C)=C(C(=O)OC/C=C/c2ccccc2)C1c1cccc([N+](=O)[O-])c1 (stereo not drawn) | – | inactive | inactive | inactive | inactive | inactive | – | 9.44 µM (active) | – |
| CC(=O)[C@H]1CC[C@H]2[C@@H]3C[C@H](C)C4=CC(=O)CC[C@]4(C)[C@H]3[C@@H](O)C[C@]12C | inactive | inactive | – | inactive | inactive | inactive | inactive | inactive | inactive |
| CCCCC(=O)O[C@]1(C(=O)CO)[C@@H](C)C[C@H]2[C@@H]3CCC4=CC(=O)C=C[C@]4(C)[C@@]3(F)[C@@H](O)C[C@@]21C | inactive | – | inactive | inactive | inactive | inactive | – | – | inactive |
| O=C(C(=O)c1ccccc1)c1ccccc1 | – | inactive | – | – | – | – | – | – | inactive |
| CC[C@@H]([C@H](C)O)n1ncn(-c2ccc(N3CCN(c4ccc(OC[C@@H]5CO[C@@](Cn6cncn6)(c6ccc(F)cc6F)C5)cc4)CC3)cc2)c1=O | – | 23.7 µM (active) | – | 29.8 µM (active) | 29.8 µM (active) | inactive | – | – | inactive |
| CNC(=S)NC | inactive | inactive | – | 17.4 µM (active) | 38.9 µM (active) | – | inactive | inactive | inactive |
| CN(C)CCOC1=Cc2ccccc2Sc2ccc(Cl)cc21 | inactive | 26.6 µM (active) | – | – | – | – | inactive | inactive | – |
| O=C(CCCN1CCC(O)(c2ccc(Br)cc2)CC1)c1ccc(F)cc1 | inactive | inactive | inactive | – | – | inactive | – | – | – |
| O=C(N[C@@H](c1ccccc1)[C@@H]1CCCCN1)c1cccc(C(F)(F)F)c1Cl | – | 27.5 µM (active) | – | 43.6 µM (active) | inactive | inactive | – | inactive | – |
| CCCCCC=CCC=CCCCCCCCC(=O)OCC | – | – | inactive | inactive | inactive | inactive | inactive | inactive | inactive |
| CCCCCCCC/C=C\CCCCCCCC(=O)OC(CO)CO | – | inactive | – | inactive | inactive | – | – | – | – |
| CCCc1c(OCCCOc2ccc(OCC(=O)O)cc2)ccc(C(C)=O)c1O | 0.011 µM (active) | – | – | – | inactive | inactive | inactive | – | – |
| CCOC(=O)N1CCC(n2c(=O)[nH]c3cc(Cl)ccc32)CC1 | – | inactive | – | inactive | inactive | inactive | – | – | – |
| O=C(Nc1ccc([N+](=O)[O-])cc1)Nc1ccc([N+](=O)[O-])cc1 | – | – | inactive | 0.75 µM (active) | – | inactive | inactive | inactive | inactive |
